Source: PubChem BioAssay AID1445 (SRMLSC, 2008)
In all, about 220,000 compounds went through this assay and about 910 (0.41%) were called active. The list comes from a sample in which actives are over-represented; it also holds similar structures and randomly drawn compounds. Potency and affinity values are given separately. Values without a mark were called inactive.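 Rule for the calls: active = primary inhibition above the hit cutoff, then over 50% inhibition at one or more dose response concentrations (cut at about 23% in these data, passing the limit was not always enough); inconclusive = conflicting primary data, or primary hits not chosen for dose response; inactive = low primary inhibition, or under 50% at every dose.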

The molecules below were run against Aminopeptidase N (Plasmodium falciparum (isolate 3D7)) (UniProt O96935) (assay: P. falciparum M1AAP inhibitors, biochemical, fluorogenic H-Leu-NHMec substrate, 1536-well (AID 1445;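 note: plate controls were DMSO full reaction for no effect and no enzyme background for full effect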)). Conditions: recombinant M1AAP, H-Leu-NHMec fluorogenic kinetic assay; at 30 µM, stronger effect = higher value unless noted.
Sequence of Aminopeptidase N (Plasmodium falciparum (isolate 3D7)) (O96935 whole entry, looked up): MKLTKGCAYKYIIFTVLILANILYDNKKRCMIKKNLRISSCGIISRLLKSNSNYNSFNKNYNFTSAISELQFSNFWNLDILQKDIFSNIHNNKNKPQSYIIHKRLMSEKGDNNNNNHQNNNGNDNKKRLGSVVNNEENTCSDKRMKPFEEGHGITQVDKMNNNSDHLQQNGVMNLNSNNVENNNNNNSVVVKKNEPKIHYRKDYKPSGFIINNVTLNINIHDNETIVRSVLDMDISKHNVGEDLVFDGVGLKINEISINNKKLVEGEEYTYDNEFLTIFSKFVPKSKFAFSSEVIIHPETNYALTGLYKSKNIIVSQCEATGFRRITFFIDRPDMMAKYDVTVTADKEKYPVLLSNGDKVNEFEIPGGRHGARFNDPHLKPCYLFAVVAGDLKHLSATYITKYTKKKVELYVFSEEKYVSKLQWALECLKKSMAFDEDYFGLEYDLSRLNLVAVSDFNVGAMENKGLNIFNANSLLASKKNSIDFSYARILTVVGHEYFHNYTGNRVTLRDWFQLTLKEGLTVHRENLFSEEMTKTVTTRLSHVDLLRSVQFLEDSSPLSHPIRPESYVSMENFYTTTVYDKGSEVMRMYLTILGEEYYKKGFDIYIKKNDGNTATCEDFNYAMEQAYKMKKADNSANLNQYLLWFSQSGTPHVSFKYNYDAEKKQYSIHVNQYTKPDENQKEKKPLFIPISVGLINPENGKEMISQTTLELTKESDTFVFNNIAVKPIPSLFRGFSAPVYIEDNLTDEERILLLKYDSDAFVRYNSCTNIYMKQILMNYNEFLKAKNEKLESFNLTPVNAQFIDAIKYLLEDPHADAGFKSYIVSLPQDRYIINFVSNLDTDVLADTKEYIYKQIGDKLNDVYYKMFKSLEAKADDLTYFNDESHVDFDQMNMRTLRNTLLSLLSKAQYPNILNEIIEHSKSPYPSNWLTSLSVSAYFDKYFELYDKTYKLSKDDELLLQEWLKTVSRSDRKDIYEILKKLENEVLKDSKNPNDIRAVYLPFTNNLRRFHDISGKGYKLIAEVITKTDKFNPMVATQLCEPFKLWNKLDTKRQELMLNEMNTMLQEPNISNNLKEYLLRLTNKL

SMILES	inhibition
O=C(CCCc1nc2ccccc2s1)NNC(=O)CCN1CCN(Cc2ccccc2)CC1	2.9%
Cc1cc(C)c(S(=O)(=O)Nn2cnnc2)c(C)c1	-1%
CCCc1ccc(-c2ccc(F)c(N)c2)nc1	6.24%
CC1(C)CC(=O)C(/C=N/n2c(C(F)(F)F)nc3ccccc3c2=O)=C(O)C1	27.5% (active)
COCC(=O)N1CCN(c2cccc(C(F)(F)F)c2)CC1	-4.62%
Cc1cccc(C)c1NC(=O)CCCSc1nc2ccccc2s1	-3.68%
O=c1c2ccccc2nc(SCc2cn3ccsc3n2)n1-c1ccc(F)cc1	-8.24%
CCOC(=O)C1(CC2CCCCO2)CCN(C(=O)Nc2ccccc2CC)CC1 (stereo not drawn)	1.45%
C[N+]1(CCCOC(=O)C2(c3ccccc3)CCCC2)CCOCC1	12.4%
Cc1c(Cl)cccc1NC(=O)CCC(=O)N/N=C/c1ccc[nH]1	6.91%
CCOc1c(Br)cc(C(N)=O)cc1OC	2.69%
O=C(NCCc1nc2ccccc2[nH]1)c1ccco1	-3.58%
COc1cccc(-n2c(CN3CCN(Cc4ccccc4)CC3)nc3ccc([N+](=O)[O-])cc3c2=O)c1	4.64%
CCN(CC)S(=O)(=O)c1cccc(-c2n[nH]c(=S)n2/N=C/c2ccc(OC)cc2)c1	13.1%
CCOc1cc(/C=C2\SC(=Nc3ccccc3)N(c3ccccc3)C2=O)ccc1OCC(=O)O	8.93%
CN1C(=O)S/C(=C/c2ccccc2OCc2ccc(C(=O)O)cc2)C1=O	6.59%
O=C(O)c1ccccc1C(=O)c1ccc(Sc2ccc(Cl)cc2)c([N+](=O)[O-])c1	17.6%
Cc1ccc(-c2cc(NC(=O)CSc3n[nH]c(N)n3)n(-c3ccccc3)n2)cc1	3.01%
O=C(Nc1ccc2c(c1)OCO2)C1CCN(S(=O)(=O)c2cccs2)CC1	3.56%
C/C(=N/NC(=O)CN1CCN(S(=O)(=O)c2ccc(Br)cc2)CC1)c1ccco1	3.47%
NC1=NC(=O)/C(=C\c2ccco2)S1	9.69%

SMILES	inhibition
COC(=O)C1=C(N)Oc2cc(C)n(C)c(=O)c2C1c1ccc(Cl)cc1 (stereo not drawn)	-1.12%
Cc1cc(O)c(C=Nc2cccc(Cl)c2)c(=O)o1	13.6%
Cc1cc(=O)oc2cc3c(cc12)OCCO3	9.01%
COc1ccc(/C=N/NC(=S)Nc2ccccc2)cc1COc1ccc(Br)cc1	5.9%
O=C(CN1CCN(Cc2ccc(Cl)cc2)C1=O)NCCN1CCCC1	1.07%
O=C(c1ccc2c(c1)OCO2)C1CCCN(C2CCN(CCc3ccccc3)CC2)C1 (stereo not drawn)	6.4%
NC(=O)CSc1nnc(-c2cccnc2)n1Cc1ccccc1	-0.97%
CCOc1ccc(NC(=NCc2ccc3c(c2)OCO3)SC2CC(=O)N(c3ccc(C(=O)O)cc3)C2=O)cc1 (stereo not drawn)	1.35%
CC(=O)Nc1ccc(NC(=O)Cn2nc([N+](=O)[O-])c(Br)c2C)cc1	-1.26%
Cc1ccc(CNC(=O)CN(CCc2ccccc2)S(C)(=O)=O)cc1	1.36%
CCOc1ccc(NC(=S)Nc2ccc(Br)cc2Cl)cc1	2.64%
O=S(=O)(Nc1nc2ccccc2nc1Cl)c1ccccc1	7.23%
Cc1ccc(NC(=O)CN2C(=O)S/C(=C\c3ccc(-c4cccc(C(=O)O)c4C)o3)C2=O)cc1C	8.24%
CCn1c(SCC(=O)NCCc2ccccc2)nnc1-c1cccs1	8.15%
O=C1Nc2ccc(Cl)cc2C12Nc1ccccc1-c1nnc(SCc3ccccc3F)nc1O2 (stereo not drawn)	19.9%
O=C(Nc1nc2ccccc2[nH]1)c1ccc(Br)o1	0.56%
COc1ccccc1OCC(=O)N/N=C1\CCc2ccccc21	-5.88%
CCCCc1nc(NCc2ccccc2)c(C#N)c2c1COC(C)(C)C2	-3.84%
O=C(NCc1ccccn1)C1C2C=CC(C2)C1C(=O)Nc1ccc(F)cc1 (stereo not drawn)	18.1%
COc1ccc(NC(=O)C2CCN(S(=O)(=O)c3cccc4cccnc34)CC2)cc1OC	2.6%
Nc1nc(CSc2ncccn2)nc(Nc2ccccc2)n1	-3.84%

SMILES	inhibition
Cc1ccc(S(=O)(=O)NN2C(=O)/C(=C/c3ccccn3)SC2=S)cc1	17.4%
CC(c1cccs1)N(Cc1ccco1)C(=S)Nc1ccc(F)c(Cl)c1 (stereo not drawn)	4.95%
CCN(CC)CCCNc1oc(-c2ccccc2[N+](=O)[O-])nc1C#N	9.93%
O=C(O)c1ccc(/C=N/NC(=O)c2cc(-c3ccc4c5c(cccc35)CC4)n[nH]2)cc1	13.5%
O=c1nc(N2CCCC2)nc(Nc2ccccc2)[nH]1	9.86%
CCc1ccc2[nH]c(=O)c(CN(CCN(CC)CC)C(=O)NC3CCCCC3)cc2c1	6.76%
CC1(C)Nc2ccccc2C(=O)N1NC(=O)c1ccccc1	22.7%
COc1ccc(NC(=O)C(C)N2C(=O)c3ccccc3C2=O)cc1S(=O)(=O)N1CCOCC1 (stereo not drawn)	9.37%
Cc1cccc2cc(C(c3nnnn3CC3CCCO3)N3CCc4ccccc4C3)c(=O)[nH]c12 (stereo not drawn)	12.2%
N#C/C(=C\c1ccccc1OCc1ccc(C(=O)O)cc1)c1ccccc1	-6.55%
C/C(Cl)=C\Cn1c(O)c(N=O)c2ccccc21	-2.4%
COc1cc(OC)cc(C(=O)NC(=S)NCc2ccco2)c1	5.49%
Cc1ccc(S(=O)(=O)c2nc(NN(C)C)sc2Cl)cc1	2.25%
CCOc1cc(/C=C2/SC(=O)N(CC(=O)N3CCc4ccccc4C3)C2=O)ccc1OCC(=O)O	12.8%
Cc1ccc(C2C=C(c3ccccc3)Nc3nc(N4C(=O)CCC4=O)nn32)cc1 (stereo not drawn)	4.75%
Cc1ccccc1NC(=O)N1CCc2ccccc2C1	1.94%
COc1ccccc1NC(=O)C(C)NS(=O)(=O)c1ccc(Cl)cc1 (stereo not drawn)	0.77%
O=C(N/N=C\c1ccc[nH]1)C1COc2ccccc2O1 (stereo not drawn)	9.36%
CC12CNCC(C)(CN(C3(O)C(=O)Nc4ccc(Br)cc43)C1)C2=O (stereo not drawn)	-7.16%
NS(=O)(=O)c1ccc(NC(=S)NC(=O)/C=C/c2ccco2)cc1	22.5%
Cc1ccc(Cl)cc1NC(=O)c1cccc(OC(F)F)c1	5.73%
